Assay [1] is described as follows: qHTS of pediatric cancer cell lines to identify multiple opportunities for drug repurposing: Primary screen for BT-12 cells (AID 1347101). Further: nearly all actives have a fitted effect of over 25% in size. Further: potency means the concentration at half of the fitted maximal effect. The essentials:
(§1)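 Cells (500-1,000/well) rested 5 h, then received compounds for 48 h; metabolically active cells were measured by CellTiter-Glo luminescence. Final concentrations spanned up to 46 µM (MIPE, 11-point) or 0.59 nM-46 µM (NPC, 8-point) in primary screens, 11-point in follow-ups.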
For orientation: In qHTS, concentration-response curves come from the screen itself.

A short description of assay [2]: qHTS of pediatric cancer cell lines to identify multiple opportunities for drug repurposing: Primary screen for Rh18 cells (AID 1347102). Further: nearly all actives have a fitted effect of over 65% in size. The essentials:
as §1

Assay [3] can be described thus: qHTS of pediatric cancer cell lines to identify multiple opportunities for drug repurposing: Primary screen for control Hh wild type fibroblast cells (AID 1347106). Further: nearly all actives have a fitted effect of over 55% in size. Further: potency means the concentration at half of the fitted maximal effect. In outline:
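Viability after 48 h compound treatment at 37C, 500-1,000 cells/well, read as ATP luminescence with CellTiter-Glo. Primary screens used 11-point (MIPE, 0.78 nM-46 µM) or 8-point (NPC, 0.59 nM-46 µM) final concentrations; follow-up screens used 11-point dilutions.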

Assay [4] in a line: qHTS of pediatric cancer cell lines to identify multiple opportunities for drug repurposing: Primary screen for Rh30 cells (AID 1347107). Further: series mostly up to about 46 µM; nearly all actives have a fitted effect of over 75% in size. The essentials: as §1
Assay [5] can be described thus: qHTS of pediatric cancer cell lines to identify multiple opportunities for drug repurposing: Primary screen for Rh41 cells (AID 1347108). Further: nearly all actives have a fitted effect of over 70% in size. Further: potency means the concentration at half of the fitted maximal effect. In outline: (§2)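 Following a 5-hour attachment period, cells at 500-1,000/well received compounds and were cultured for 48 hours. CellTiter-Glo was added and luminescence read to estimate viable, metabolically active cells.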
Assay [6] is described as follows: qHTS of pediatric cancer cell lines to identify multiple opportunities for drug repurposing: Primary screen for OHS-50 cells (AID 1347103). Further: nearly all actives have a fitted effect of over 40% in size. Further: potency means the concentration at half of the fitted maximal effect. The essentials: as §1
Assay [7] is described as follows: qHTS of pediatric cancer cell lines to identify multiple opportunities for drug repurposing: Primary screen for RD cells (AID 1347104). Further: nearly all actives have a fitted effect of over 55% in size. Further: potency means the concentration at half of the fitted maximal effect. The essentials: as §2
A short description of assay [8]: qHTS of pediatric cancer cell lines to identify multiple opportunities for drug repurposing: Primary screen for MG 63 (6-TG R) cells (AID 1347105). Further: nearly all actives have a fitted effect of over 50% in size. Further: potency means the concentration at half of the fitted maximal effect. In outline:
as §2

Assay [9] in a line: qHTS of pediatric cancer cell lines to identify multiple opportunities for drug repurposing: Confirmatory screen for NB1643 cells (AID 1347109). Further: nearly all actives have a fitted effect of over 45% in size. Further: potency means the concentration at half of the fitted maximal effect. The essentials: as §1
A short description of assay [10]: qHTS of pediatric cancer cell lines to identify multiple opportunities for drug repurposing: Confirmatory screen for SK-N-MC cells (AID 1347111).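 Further: potency means the concentration at half of the fitted maximal effect; cells exposed to compound for 48 h before the readout; nearly all actives have a fitted effect of over 70% in size.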 In outline:
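Seed 500-1,000 cells/well; rest 5 h at 37 degrees C. Pin-transfer compounds, 11-point titration. Incubate 48 h. Add CellTiter-Glo, 15 min RT, read luminescence.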

The nature of assay [11]: qHTS of pediatric cancer cell lines to identify multiple opportunities for drug repurposing: Confirmatory screen for BT-12 cells (AID 1347112). Further: nearly all actives have a fitted effect of over 55% in size. Further: potency means the concentration at half of the fitted maximal effect. The essentials:
as §1

A short description of assay [12]: qHTS of pediatric cancer cell lines to identify multiple opportunities for drug repurposing: Confirmatory screen for LAN-5 cells (AID 1347113). Further: nearly all actives have a fitted effect of over 65% in size. Further: potency means the concentration at half of the fitted maximal effect. In outline:
as §1

Assay [13] in a line: qHTS of pediatric cancer cell lines to identify multiple opportunities for drug repurposing: Confirmatory screen for NB-EBc1 cells (AID 1347115).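 Further: cells exposed to compound for 48 h before the viability read; nearly all actives have a fitted effect of over 45% in size.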 Further: potency means the concentration at half of the fitted maximal effect. In outline:
as §1

Assay [14] in a line: qHTS of pediatric cancer cell lines to identify multiple opportunities for drug repurposing: Confirmatory screen for SJ-GBM2 cells (AID 1347116). Further: nearly all actives have a fitted effect of over 60% in size. Further: potency means the concentration at half of the fitted maximal effect. In outline:
(§3)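 Viability measured as metabolically active cells via CellTiter-Glo luminescence following 48 hours of compound exposure, 11-point dilutions in confirmatory testing. 500-1,000 cells/well plated 5 hours before dosing; controls were DMSO and 2.3 µM bortezomib.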

A short description of assay [15]: qHTS of pediatric cancer cell lines to identify multiple opportunities for drug repurposing: Confirmatory screen for RD cells (AID 1347124).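 Further: cells exposed to compound for 48 h before viability readout; nearly all actives have a fitted effect of over 65% in size.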 Further: potency means the concentration at half of the fitted maximal effect. In outline: as §1
A short description of assay [16]: qHTS of pediatric cancer cell lines to identify multiple opportunities for drug repurposing: Confirmatory screen for DAOY cells (AID 1347114). Further: nearly all actives have a fitted effect of over 65% in size. The essentials: as §3
A short description of assay [17]: qHTS of pediatric cancer cell lines to identify multiple opportunities for drug repurposing: Confirmatory screen for control Hh wild type fibroblast cells (AID 1347121). Further: nearly all actives have a fitted effect of over 70% in size. The essentials: as §1
Assay [18] is described as follows: qHTS of pediatric cancer cell lines to identify multiple opportunities for drug repurposing: Confirmatory screen for U-2 OS cells (AID 1347122). Further: nearly all actives have a fitted effect of over 65% in size. Further: potency means the concentration at half of the fitted maximal effect. The essentials:
as §1

Assay [19] in a line: qHTS of pediatric cancer cell lines to identify multiple opportunities for drug repurposing: Confirmatory screen for Rh30 cells (AID 1347126). Further: nearly all actives have a fitted effect of over 55% in size. Further: potency means the concentration at half of the fitted maximal effect. In outline:
as §1

Assay [20] can be described thus: qHTS of pediatric cancer cell lines to identify multiple opportunities for drug repurposing: Confirmatory screen for Rh41 cells (AID 1347123).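 Further: 48 h compound exposure; nearly all actives have a fitted effect of over 60% in size.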 In outline: as §1

Values joined by “and” are separate entries in the source; they are usually repeats but may differ in a detail not shown here. Equal values may be shown once. Inconclusive results are not listed. Active and inactive are the calls of the source. The call rests on the fitted dose curve; in most records, active means well fitted curve in the direction sought with a large enough effect; inconclusive means small, poorly fitted or top-dose-only effect, or another doubt; inactive means no such curve, though single readings can be large; an effect the other way counts as inactive or inconclusive.

Turning to `Cc1ncc2n1-c1ccc(Cl)cc1C(c1ccccc1F)=NC2`, the Potency result in assay [1], in [2], in assay [3], in assay [4] and in assay [5] was “inactive” in each case.
With `CC(C)=C[C@@H]1[C@@H](C(=O)OCc2coc(Cc3ccccc3)c2)C1(C)C`, the Potency entry in [1], in assay [2], in assay [3], in [4] and in assay [5] was “inactive” in each case.
As for `Cc1nnc2n1-c1sc(CCc3ccc(CC(C)C)cc3)cc1C(c1ccccc1Cl)=NC2C` (configuration not stated), the Potency is 11 µM (active) in assay [1] and 21.9 µM (active) in [6]. Moreover, the Potency result in assay [3] and in assay [4] was “inactive” in each case.
With `CC#C[C@]1(O)CC[C@H]2[C@@H]3C[C@H](C)C4=CC(=O)CC[C@]4(C)[C@H]3CC[C@@]21C`, the Potency entry in assay [7], in assay [8], in [3], in assay [4] and in assay [5] was “inactive” throughout.
For the compound `O=C(CCl)c1ccc(Cl)cc1Cl`, the Potency entry in [2], in [3] and in [4] was “inactive” throughout.
`C[C@@H]1CC[C@H]2[C@@H](C)C(=O)O[C@@H]3O[C@@]4(C)CC[C@@H]1[C@]32OO4`: the Potency entry in assay [2], in assay [6], in assay [8], in [3], in [4] and in assay [5] was “inactive” in each case.
As for `C[C@H](CN1CCOCC1)C(C(=O)N1CCCC1)(c1ccccc1)c1ccccc1`, in [3], the Potency entry was “inactive”. In assay [5], the Potency was 46900 nM (active).
In the case of `COc1ccc2c3c1O[C@H]1[C@@H](O)C=C[C@H]4[C@@H](C2)N(C)CC[C@@]341`, the Potency entry in [3] and in assay [4] was “inactive” each time.
Consider `C=CC[C@]1(O)CC[C@H]2[C@@H]3CCC4=CC(=O)CCC4=C3C=C[C@@]21C`, for which the Potency result in assay [2], in assay [7], in assay [8], in assay [3], in [4] and in assay [5] was “inactive” in each case.
`C[C@@H]1O[C@@H](O[C@@H]2C=C3CC[C@@H]4[C@H](CC[C@]5(C)[C@@H](c6ccc(=O)oc6)CC[C@]45O)[C@@]3(C)CC2)[C@H](O)[C@H](O)[C@H]1O`: the Potency in assay [1] is 0.0031 µM (active); in assay [6] it was 0.0025 µM (active); in [7], 1.5 nM (active); in assay [8], 1.7 nM (active); in assay [3], 7.5 nM (active); in assay [9], 82.7 nM (active). Moreover, the Potency was 29.3 nM (active) in assay [10]; 41.4 nM (active) in [11]; 58.5 nM (active) in assay [12]; 29.3 nM (active) in assay [13]; 46.5 nM (active) in assay [14]; 3.3 nM (active) in assay [15]. Also, the Potency entry in assay [4] was “inactive”.
Consider `Clc1ccc(CSC(Cn2ccnc2)c2ccc(Cl)cc2Cl)cc1` (configuration not stated), for which, in assay [7], the Potency was 23700 nM (active). Also, in [3], the Potency entry is “inactive”.
Turning to `CC[C@H]1C[C@H]2[C@@H]3CCC4=CC(=O)CC[C@@H]4[C@H]3CC[C@]2(C)[C@H]1O`, the Potency entry in [2], in assay [7], in assay [8] and in assay [3] was “inactive” in each case.
Regarding `CC[C@]1(O)CC[C@H]2[C@@H]3CCC4=CCCC[C@@H]4[C@H]3CC[C@@]21C`, the Potency entry in assay [3], in [4] and in assay [5] was “inactive” in each case.
As to `C[C@]12Cc3nonc3C[C@@H]1CC[C@@H]1[C@@H]2CC[C@@]2(C)[C@H]1CC[C@]2(C)O`, the Potency result in assay [2], in assay [8], in [3] and in assay [4] was “inactive” throughout. For the same compound, the Potency in assay [6] is 15.5 µM (active).
In the case of `O=C1NCN(c2ccccc2)C12CCN(CCCOc1ccc(F)cc1)CC2`, the values for the Potency in assay [1] and in [6] were 11 µM (active) and 27.6 µM (active), respectively. The Potency result in [8], in assay [3], in assay [4] and in assay [5] was “inactive” throughout.
Take `C[C@@H]1C[C@@H]([C@H](O)CC2CC(=O)NC(=O)C2)C(=O)[C@@H](C)C1`: the Potency was 777 nM (active) and 611 nM (active) in assay [1]; 276 nM (active) and 137 nM (active) in assay [6]; 473 nM (active) and 235 nM (active) in [7]; 4690 nM (active) in [5]; 928 nM (active) and 1.31 µM (active) in [10]; 2930 nM (active) in assay [11]. The Potency in assay [12] was 928 nM (active) and 2.61 µM (active); in assay [14] it was 2330 nM (active); in assay [18] it was 3290 nM (active); in [15] it was 2610 nM (active); in assay [19], 737 nM (active). The Potency result in assay [3], in assay [4], in [16] and in assay [17] was “inactive” throughout.
For the compound `CCCCCCCCC(=O)NCc1ccc(O)c(OC)c1`, the Potency result in [1], in assay [2], in [3], in [4], in [5] and in assay [9] was “inactive” throughout. Besides, the Potency entry in assay [11], in [12], in assay [16], in [13], in [14] and in [17] was “inactive” throughout. Moreover, the Potency result in assay [18], in assay [20], in assay [15] and in assay [19] was “inactive” in each case.

The record behind these values is PubChem BioAssay (NCATS).
